According to PubChem BioAssay (NCATS):
Several values for one entry are separate records, joined by “and”; a condition that tells them apart may be missing. Equal values may be shown once. Inconclusive results are not listed. Values without a mark were called inactive. Activity calls are given as the source filed them. The call rests on the fitted dose curve; in most records, active means well fitted activation curve with a large enough effect; inconclusive means small, poorly fitted or top-dose-only effect; inactive means no such curve, though single readings can be large or run the other way.

Target: Cellular tumor antigen p53 (Homo sapiens) (UniProt P04637)
Experiment: Primary qHTS for small molecule compounds that upregulate eGFP-tagged delta133p53alpha (in N-terminal) cells. (AID 2060322); further: nearly all actives have a fitted effect of over 75% in size;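 on activation: series mostly up to about 56 µM; 0% = DMSO vehicle and 100% = reference activator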
Details: NCI-H358 eGFP-delta133p53alpha fluorescence, 24 h; activation: active compounds read high
Method in brief: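 NCI-H358 cells pre-induced 24 h with 10 ng/ml doxycycline for eGFP-delta133p53alpha, plated dox-free and exposed 24 h at 37C to titrated compounds. Fixed, Hoechst-stained; gated GFP peak intensity by laser scanning cytometry, normalized to DMSO (0%) and 57.5 uM 5-azacytidine (100%).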
Potency means the concentration at half of the fitted maximal effect.

Sequence of Cellular tumor antigen p53 (Homo sapiens) (P04637 whole entry, looked up): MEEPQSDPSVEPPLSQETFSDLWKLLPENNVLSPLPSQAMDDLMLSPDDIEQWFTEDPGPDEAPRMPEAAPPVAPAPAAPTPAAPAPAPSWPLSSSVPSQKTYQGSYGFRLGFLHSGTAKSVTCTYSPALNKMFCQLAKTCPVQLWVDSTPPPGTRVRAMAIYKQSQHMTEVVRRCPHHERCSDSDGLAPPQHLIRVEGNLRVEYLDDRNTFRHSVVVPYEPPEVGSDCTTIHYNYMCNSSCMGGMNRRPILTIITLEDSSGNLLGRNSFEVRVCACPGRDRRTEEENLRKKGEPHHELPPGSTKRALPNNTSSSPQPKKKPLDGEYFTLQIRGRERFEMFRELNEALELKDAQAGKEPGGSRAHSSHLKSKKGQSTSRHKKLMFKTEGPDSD

Going from O=C1N[C@@H](Cc2ccccc2)CN2CCCC[C@@H]12 to O=C(O)c1ccnc2cc(C(OCCN3CCCCC3)c3ccccc3Cl)[nH]c12 (stereo not given), the activation falls from -9.16% to -17%.

Going from CC(=O)OC[C@]12[C@H](OC(C)=O)C(=O)[C@@H]3[C@@H](O)[C@@]14O[C@@]3(C)COC(=O)c1cccnc1[C@@H](C)[C@H](C)C(=O)O[C@@H]([C@H](OC(C)=O)[C@@H]2OC(C)=O)[C@]4(C)O to C=C1[C@@H](C)[C@H]2[C@H](Cc3ccccc3)NC(=O)[C@]23[C@H](OC(C)=O)/C=C/[C@](C)(O)C(=O)[C@@H](C)C/C=C/[C@H]3[C@@H]1O, the activation falls from 21.4% to -8.04%.

Going from CC(C)(C)NC[C@H](O)c1ccc(O)cc1Cl to CN1C(=O)C(Cc2ccc3ccccc3c2)N=C(c2ccc(O)cc2)c2cc(Cl)ccc21 (stereo not given), the activation rises from -6.33% to 10.3%.

First: CCCCC1C(=O)NC(=O)N(C2CCCCC2)C1=O (stereo not given)
Second: CC[C@H]1C[C@H]2[C@@H]3CCC4=CC(=O)CC[C@@H]4[C@H]3CC[C@]2(C)[C@H]1O
The activation of the first is higher: 17% for the first, 5.67% for the second.

Going from C[C@H]1O[C@@H](O[C@H]2[C@@H](O)C[C@H](O[C@H]3[C@@H](O)C[C@H](O[C@H]4CC[C@@]5(C)[C@H](CC[C@@H]6[C@@H]5CC[C@]5(C)[C@@H](C7=CC(=O)OC7)CC[C@]65O)C4)O[C@@H]3C)O[C@@H]2C)C[C@H](O)[C@@H]1O to CO[C@H]1C[C@H](O[C@H]2CC[C@]3(C=O)[C@H]4CC[C@]5(C)[C@@H](C6=CC(=O)OC6)CC[C@]5(O)[C@@H]4CC[C@]3(O)C2)O[C@H](C)[C@H]1O, the activation falls from 5.34% to -29.8%.

Going from CC1CCCC(=O)CCC/C=C/c2cc(O)cc(O)c2C(=O)O1 (stereo not given) to CN1CCc2cc3c(cc2C1C1OC(=O)c2c1ccc1c2OCO1)OCO3 (stereo not given), the activation falls from 7.14% to -26%.

Going from C[C@H]1C(=O)O[C@H]2[C@H](O)[C@]34C5OC(=O)[C@]3(O[C@@H]3OC(=O)[C@H](O)C34[C@H](C(C)(C)C)[C@H]5O)C12O (stereo not given in full) to C[C@@]12C[C@@H](c3ccoc3)OC(=O)C1CC[C@]1(C)[C@H]2[C@H]2C=C[C@]1(O)C(=O)O2 (stereo not given in full), the activation rises from -12.2% to -2.29%.

Compared with C[C@]12CC[C@H](O)C[C@@H]1CC[C@@H]1[C@@H]2CC[C@]2(C)[C@@H](C3=CC(=O)OC3)CC[C@]12O, CC(=O)C1CCC2C3CCC4C[C@@H](O)CCC4(C)C3CCC12C (stereo not given in full) is lower in activation: 7.63% for the first, -2.33% for the second.

Compared with COc1ccc2c3c([nH]c2c1)C(C=C(C)C)N1C(=O)C2CCCN2C(=O)C1C3 (stereo not given), Cc1c(N2C(=O)[C@@H]3[C@H](O)CCN3C2=O)ccc(C#N)c1Cl is higher in activation: -3.82% for the first, 3.82% for the second.

First: OCc1nnc2n1-c1ccc(Cl)cc1C(c1ccccc1Cl)=NC2
Second: CN1CCC2=C(C1)c1ccccc1Cc1ccccc12
The activation of the first is lower: -3.67% for the first, 16.2% for the second.

First: CC1=CC2/C=C(\C)CCC(O)C(O)/C=C/C(=O)OC23C(=O)NC(CC(C)C)C3C1C (stereo not given)
Second: COC(=O)C1=COC(C)C2CN3CCC4(C(=O)Nc5ccccc54)C3CC12 (stereo not given)
The activation of the first is lower: 0.763% for the first, 11.5% for the second.

First: CCCCCn1cc(C(=O)c2cccc3ccccc23)c2ccccc21
Second: O=C(O)CCCCCCNC1c2ccccc2CCc2ccccc21
The activation of the first is higher: 20.5% for the first, 5.67% for the second.

First: C[C@H](CCC(=O)O)C[C@H](C)C[C@H](C)C(=O)/C=C(\O)[C@H](C)C[C@H](C)C/C=C/[C@@H](C)[C@@H](O)[C@@H](C)[C@@H](O)C[C@@H]1CC[C@@](C)([C@H]2CC[C@@](C)([C@@H](C)O)O2)O1
Second: C/C=C(\C)C(O)C(C)/C=C(C)/C=C/C/C(C)=C/Cc1nc(OC)c(OC)c(O[C@@H]2O[C@@H](C)[C@H](O)[C@@H](O)[C@H]2O)c1C (stereo not given in full)
The activation of the first is higher: -6.33% for the first, -19.1% for the second.

First: C=CC/C=C\C/C=C\CCCCCCCc1cc(O)cc(O)c1
Second: CCOc1ccc(Oc2ccc(OCc3cc(F)ccc3F)cc2)c(N)c1
The activation of the first is lower: -9.92% for the first, 3.57% for the second.

Going from COc1cc2c(cc1OC)[C@@]13CCN4CC5=CCO[C@H]6CC(=O)N2[C@H]1[C@H]6[C@H]5C[C@H]43 to CC(C)(O)[C@H]1O[C@H]2CC[C@@]3(C)[C@@](O)(CC[C@H]4Cc5c([nH]c6ccccc56)[C@@]43C)C2=CC1=O, the activation rises from -22.1% to 3.82%.

First: C=CC(C)(O)CC/C=C(\C)C(=O)O[C@H]1[C@H](O)[C@@H](CO)O[C@@H](OC(=O)[C@]23CCC(C)(C)CC2C2=CCC4[C@@]5(C)CC[C@H](O[C@@H]6O[C@H](CO[C@@H]7OC[C@H](O)[C@H](O)[C@H]7O[C@@H]7OC[C@@H](O)[C@H](O)[C@H]7O)[C@@H](O)[C@H](O)[C@H]6O)C(C)(C)C5CC[C@@]4(C)[C@]2(C)CC3)[C@@H]1OC1OC(C)C(O[C@@H]2OC[C@@H](O)[C@H](O[C@@H]3OC[C@@H](O)[C@H](O)[C@H]3O)[C@H]2O)C(O)C1O (stereo not given in full)
Second: C[C@@H]1CCC2[C@@H](C)C(=O)OC3O[C@@]4(C)CCC1[C@]32OO4 (stereo not given in full)
The activation of the first is lower: -6.87% for the first, 37.5% for the second.

CCCC[N+]1(C)[C@@H]2CC(OC(=O)[C@H](CO)c3ccccc3)C[C@H]1[C@@H]1O[C@@H]12 (stereo not given in full) was tested, and the activation was -28.8% and -9.82%.

CC1=CC(=O)[C@@H](O)[C@@]2(C)C1C[C@H]1OC(=O)[C@H](O)[C@@]3(O)[C@@H](C)[C@@H](O)[C@H](O)C2[C@@]13C (stereo not given in full) was tested, and the Potency was 14.8 µM (active).
For CC(=O)OC[C@]12C[C@H](O)C(C)=C[C@H]1O[C@@H]1[C@H](O)[C@@H](OC(C)=O)[C@@]2(C)[C@]12CO2, the Potency was 0.083 µM (active).
CC(=O)OC[C@]12C[C@H](OC(C)=O)C(C)=C[C@H]1O[C@@H]1[C@H](O)[C@@H](O)[C@@]2(C)[C@]12CO2 was tested, and the Potency was 0.467 µM (active).
CC1=C[C@H]2O[C@@H]3[C@H](O)[C@@H](O)[C@](C)([C@@]2(CO)C[C@@H]1O)[C@]31CO1 was tested, and the Potency was 7.57 µM (active).
For C=C1C(=O)OC2/C=C(\COO)CC/C=C(\COC(C)=O)CC(OC(=O)C(C)CC)C12 (stereo not given), the Potency was 9.28 µM (active).
In the case of CC1=CC(=O)[C@@H](O)[C@]2(C)C3[C@@H](O)[C@@H]4OC(=O)[C@@H]([C@H]4C)[C@]3(C)C(=O)C[C@@H]12 (stereo not given in full), the Potency is reported as 16.6 µM (active).
In the case of C[C@@H]1O[C@@H](O[C@H]2CC[C@@]3(C)C(CC[C@@H]4C3CC[C@]3(C)[C@@H](C5=CC(=O)OC5)CC[C@]43O)C2)[C@H](O)[C@H](O)[C@H]1O (stereo not given in full), the Potency is reported as 1.65 µM (active).
